TcdB inh – inhibitors of Clostridioides difficile toxin B glycohydrolase; TcdB glycohydrolase enzymatic assay, plate reader; inhibition, % at 9.99 µM; hit rate 0.24% among 350,000; in the data active = inhibition above about 10%
VHR inh abs – DUSP3 (human) phosphatase inhibition. recombinant VHR phosphatase, pNPP absorbance. AID 1654. hit rate 0.52% among 290,000. inhibition, % at 13.3 µM; in the data active = inhibition above about 50%
Target sequence (P51452 whole entry, looked up): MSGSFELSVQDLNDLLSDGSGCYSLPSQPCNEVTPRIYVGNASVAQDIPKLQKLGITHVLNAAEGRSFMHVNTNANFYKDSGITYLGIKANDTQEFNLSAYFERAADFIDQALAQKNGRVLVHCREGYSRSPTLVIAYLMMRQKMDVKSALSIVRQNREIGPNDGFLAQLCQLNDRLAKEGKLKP
BioA inh – inhibitors of Mycobacterium tuberculosis BioA enzyme. purified M. tuberculosis BioA enzyme, plate reader. hit rate 0.096% among 360,000. inhibition, % at 9.99 µM; in the data active = inhibition above about 40%
Vc quorum ag – inducers of Vibrio cholerae quorum light production without autoinducers; V. cholerae BH1578 lux reporter, luminescence, 6 h; activation, % at 18.7 µM; hit rate 0.16% among 350,000; in the data active = activation mostly above about 9.7%, no sharp cut-off
Y pestis TopoI – blocks Yersinia pestis topoisomerase I activity; activity, % at 10 µM; hit rate 0.064% among 360,000; Y. pestis Topo-I cleavage product accumulation, plate reader; in the data active = activity above about 50%, passing the limit was not always enough
Numbers without * were called inactive; i = inactive; . = not tested or not shown; + = active, no number; ! = repeats disagree. The list is not random: actives were taken first. Their share in the collection is about 0.73%.

SMILES	TcdB inh	VHR inh abs	BioA inh	Vc quorum ag	Y pestis TopoI
COc1ccc(C)cc1NC(=O)c1ccc(NC(=O)CC2SC(N3CCCC3)=NC2=O)cc1 (stereo not drawn)	.	3	-3	7.6*	-5
O=S(=O)(Oc1ccccc1/C=N/n1cnnc1)c1ccccc1	20*	15	.	0	-1
O=C(NCc1ccccc1)C1CCN(S(=O)(=O)c2ccc(N3CCCC3=O)cc2)CC1	1	52*	.	i	6
O=C(CC1SC(=O)N(Cc2ccccc2)C1=O)Nc1nccs1 (stereo not drawn)	-8	53*	-1	0	1
Nc1c(C(=O)Nc2ccc(S(=O)(=O)N3CCCC3)cc2)sc2nc3ccc(OC(F)(F)F)cc3cc12	.	-10	-8	-1	-1
CO[C@@H]1CN(C)C(=O)c2ccc(NC(=O)c3cccc(F)c3)cc2OC[C@@H](C)N(C)C[C@H]1C	1	.	0	.	.
O=C(NCc1ccccc1)[C@@H]1CCCN1C(=O)[C@@H]1CCCN1C(=O)c1cccs1	12*	.	.	.	.
Cn1c(CSCc2ccc(Cl)cc2)n[nH]c1=S	3	52*	-1	i	0
CCN1CCN(CC(=O)c2c(C)n(Cc3ccccc3)c3ccc(OC)cc23)CC1	.	38	26	-1	2
Cc1ccc(C)c(CSc2nnc([C@@H](N)C(C)C)o2)c1	.	14	2	i	90*
COc1ccc(S(=O)(=O)N(C)C[C@@H]2Oc3ncc(Br)cc3C(=O)N([C@H](C)CO)C[C@@H]2C)cc1	-4	.	0	.	.
O=C(Oc1ccc(=O)n(-c2ccccc2)n1)c1ccc(Cl)cc1	.	12	1	i	-3
Clc1ccc2nc(SCc3nnc(-c4ccccc4)o3)[nH]c2c1	.	4	3	i	-2
O=[N+]([O-])c1cccc(/C=N/Nc2ccccn2)c1	1	2	.	1	-5
O=C1OCC/C1=C\c1ccc2c(c1)OCO2	1	52*	3	i	0
Cc1cc(C(=O)CSc2nnnn2-c2ccccc2)c(C)n1-c1ccc2c(c1)OCO2	11*	-1	.	0	18
COc1ccc(N2C(=O)c3[nH]nc(-c4ccccc4)c3C2c2ccc(F)cc2)cc1 (stereo not drawn)	2	.	.	.	.
CC(=O)Oc1oc(-c2ccccc2)nc1C=Nc1ccccc1	.	52*	.	-1	6
CC(C)(C)[S@](=O)N1Cc2cc(C(=O)NCCc3ccncc3)nc(-c3cccc(-c4ccncc4)c3)c2[C@@H]1CCO	0	.	10	.	.
COC(=O)c1nnn(CC(=O)NC(=O)Nc2cccc(Cl)c2C)c1C(=O)OC	1	51*	.	i	6
COc1ccc(NC(=O)CSc2nccn2C)cc1S(N)(=O)=O	11*	10	.	i	-6
ClCC(CNCc1ccccc1)c1ccccc1 (stereo not drawn)	12*	.	-2	i	8
Cc1ccc(-c2cc(C(=O)OC3CCOC3=O)c3ccccc3n2)c(C)c1 (stereo not drawn)	18*	26	0	-1	25
O=C1/C(=C\c2ccc3c(c2)OCO3)CCC/C1=C/c1ccc2c(c1)OCO2	.	15	.	1	28
CC(C)C#Cc1cnc2c(c1)C(=O)N([C@@H](C)CO)C[C@H](C)[C@@H](CN(C)Cc1ccc3c(c1)OCO3)O2	0	.	-2	.	.
SMILES	TcdB inh	VHR inh abs	BioA inh	Vc quorum ag	Y pestis TopoI
CC(C)OC(=O)C(C)Nc1n[nH]c(=S)[nH]c1=O (stereo not drawn)	0	5	.	0	-6
O=C1OCCC1=Cc1ccccc1	1	.	.	.	8
Cc1ccc(-n2ncc(C(=O)NCC3CCN(C4CCCC4)C3)c2C2CCN(C(=O)OC(C)(C)C)CC2)cc1C (stereo not drawn)	1	58*	-2	0	6
Cc1ccc(S(=O)(=O)N2CC[C@@H]3[C@@H](CO)N(C)c4ccc(-c5ccc(C#N)cc5)cc4[C@@H]32)cc1	-1	.	1	.	.
COc1ccc2c3c([nH]c2c1)[C@H](CO)N(C(=O)c1ccncc1)CC31CCN(C(=O)CC2CC2)CC1	2	.	.	.	.
Cc1ccccc1CN(C)CC(=O)Nc1ccccc1Oc1ccccc1	1	3	0	0	-1
COCCNC(=O)C[C@H]1CC[C@@H]2[C@H](COC[C@@H](O)CN2C(=O)Nc2ccc3c(c2)OCO3)O1	0	.	-1	.	.
O=C(N[C@H]1CC[C@H](CCNS(=O)(=O)c2ccccc2)O[C@@H]1CO)c1cnccn1	0	.	0	.	.
CCN1[C@H](C(=O)NCc2ccccc2)[C@@H](CO)[C@@H]2Cn3c(ccc(-c4ccncc4)c3=O)[C@@H]21	2	.	-1	.	.
COc1cc2c(cc1OC)C(c1cccc(F)c1)CC(=O)N2 (stereo not drawn)	2	51*	3	0	-2

Screening results: PubChem BioAssay, several laboratories
